Bioassay records as filed in PubChem.
A selection: hits, their analogues and other compounds. The true share with any hit is near 3.9%.
CCHFV vOTU inh: CCHFV vOTU protease inhibition; 0.55% of 370,000 active; inhibition, % at 11.5 µM; Pep-AMC fluorescence; note: 0% = vehicle wells with enzyme and 100% = no enzyme wells
FBA Mtb inh: inhibits M. tuberculosis FBA enzyme | purified M. tuberculosis FBA, fluorescence read-out | P9WQA3 | AID 588726 | 2.3% of 360,000 active | inhibition, % at 1 µM; in the data active = inhibition above about 27%;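 note: 0% = vehicle and 100% = reference inhibitor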
Target sequence (P9WQA3 whole entry, looked up): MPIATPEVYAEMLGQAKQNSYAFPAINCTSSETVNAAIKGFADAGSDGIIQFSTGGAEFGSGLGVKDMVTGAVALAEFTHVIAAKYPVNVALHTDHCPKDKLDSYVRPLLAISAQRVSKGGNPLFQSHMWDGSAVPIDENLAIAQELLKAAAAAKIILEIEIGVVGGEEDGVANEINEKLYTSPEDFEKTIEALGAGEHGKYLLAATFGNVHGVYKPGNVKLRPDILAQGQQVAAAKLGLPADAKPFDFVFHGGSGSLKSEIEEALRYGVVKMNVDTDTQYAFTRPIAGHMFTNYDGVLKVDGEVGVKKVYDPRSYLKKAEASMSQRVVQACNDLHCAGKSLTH
Vc quorum ag: induces V. cholerae light production without autoinducers; V. cholerae BH1578 lux reporter, luminescence, 6 h; activation, % at 18.7 µM; 0.16% of 350,000 active; AID 588436; in the data active = activation mostly above about 9.7%, no sharp cut-off
GDH-TPI counter: GDH-TPI coupled enzyme inhibition counter-screen; AID 588335; GDH-TPI coupled enzyme counterscreen, NADH absorbance; inhibition, % at 4.8 µM; 1.2% of 360,000 active;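 note: 0% = DMSO wells and 100% = wells lacking the enzyme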
Numbers without * were called inactive; i = inactive; . = not tested or not shown; + = active, no number. Cut-off read from the data, not from the text of the source, unless noted: active = inhibition above about 30%; inactive = the rest.

SMILES	CCHFV vOTU inh	FBA Mtb inh	Vc quorum ag	GDH-TPI counter
CCN(CC)c1ccc(C=Nc2ccc(OC)c(S(=O)(=O)N3CCOCC3)c2)c(O)c1	9.0	-1.3	1.1	32.3*
Cn1cc(/C=C(\NC(=O)c2ccccc2)C(=O)NCCCn2ccnc2)c2ccccc21	7.3	-2.4	-4.5	44.2*
C[n+]1cn(Cc2cc(Cl)ccc2OC(F)F)c2ccccc21	12.0	3.6	-8.3	1.7
Cc1cc(OCC(=O)NC2CC(C)(C)NC(C)(C)C2)c2c(C)c(C)c(=O)oc2c1	-33.2	131.2*	-0.2	24.4
COC(=O)c1ccc(S(=O)(=O)c2ccc(Cl)cc2)c(N)c1	-181.4	114.7*	-0.8	2.9
Cc1occc1-c1nnc(SCC(=O)NC(C)(C)C)n1CC(C)C	6.6	-2.8	-0.4	-1.8
CS(=O)(=O)c1ccc(-c2cn3cc(C(=O)O)ccc3n2)cc1	-80.2	114.1*	-0.4	2.5
Cc1ccc(C(=O)Nc2cccc3cccnc23)cc1Br	-6.8	-1.1	0.9	3.0
CC(=O)c1ccc(N2CCN(c3ccc(S(=O)(=O)NCCCN(C)C)cc3[N+](=O)[O-])CC2)cc1	14.9	-4.3	-0.5	57.4*
CCOC(=O)N1CCC(Nc2c(-c3ccc(C)c(C)c3)c(=O)c2=O)CC1	7.4	-7.5	2.6	33.0*
C=CC[C@@H](CC(=O)N[C@H](CO)Cc1ccccc1)C(=O)N[C@H](COC(=O)[C@@H](CC=C)CC(=O)OC(C)(C)C)Cc1c[nH]c2ccccc12	18.9	4.2	0.8	3.9
Cc1nc2ccc(S(=O)(=O)Nc3cccc(-c4nc5cccnc5s4)c3)cc2s1	1.8	18.7	-0.2	14.8
CC[N+](C)(CC)CCC(c1ccccc1)C1CCCCC1 (stereo not drawn)	0.0	1.3	i	4.5
Cc1c(OC(C(=O)O)c2ccccc2)ccc2c1oc(=O)c1ccccc12 (stereo not drawn)	-68.1	138.6*	i	23.6
CN(C)S(=O)(=O)c1cccc(NC(=O)COC(=O)c2cc(-c3cccc(Br)c3)nc3ccccc23)c1	5.5	-2.8	-0.3	32.5*
O=C(N/N=C/c1cc2c(cc1[N+](=O)[O-])OCO2)c1ccc2c(c1)OCO2	17.4	-0.2	-0.1	-4.4
NS(=O)(=O)c1ccc(CCNC(=O)c2ccc3c(c2)OCO3)cc1	6.4	1.5	i	8.9
Cc1cccc(NC(=O)c2ccccc2C(=O)Nc2cccc(C)c2)c1	8.0	1.9	0.2	12.9
COCCCn1c(N)c(C(=O)OCCOC)c2nc3ccccc3nc21	-237.7	+	i	14.2
O=C(c1ccco1)N1CCN(C(=O)c2ccco2)CC1	-7.5	1.5	.	.
COCCOC(=O)C1=C(C)NC(=O)NC1c1c(Cl)nc2ccccn2c1=O (stereo not drawn)	-4.2	2.9	-0.5	31.1*
CCCCCSc1nc2c(cnn2-c2ccc(F)cc2)c(=O)[nH]1	15.7	-3.7	i	-3.0
COc1ccccc1CNC(=O)COc1cc2c(c3oc(=O)cc(C)c13)CCC(C)(C)O2	-87.9	188.8*	-0.1	5.6
Cc1c2c(n3c(nc4ccccc43)c1C#N)N(CCCN(C)C)CC2	-128.8	140.5*	i	7.5
O=C(NCC1CCCO1)C(=O)N/N=C/c1ccc(O)c(Cl)c1 (stereo not drawn)	21.9	2.9	i	54.5*
SMILES	CCHFV vOTU inh	FBA Mtb inh	Vc quorum ag	GDH-TPI counter
O=C(OCc1cn(Cc2ccccc2C(F)(F)F)nn1)N1CCOCC1	2.4	.	.	.
CCN(C(C)=O)c1cnc(C=NNC(N)=S)c2ccccc12	9.4	1.8	-1.1	34.4*
CN(C)c1cc(NC(=O)CN2CCCC2)c2ccccc2n1	11.1	16.6	-0.2	3.8
Cc1ccc(-c2nc(CS(=O)CC(=O)NCCN3CCOCC3)c(C)o2)cc1 (stereo not drawn)	0.6	0.8	-1.1	2.9
COc1ccc(CCNC(=O)c2cc3c(=O)n4ccccc4nc3n(C3CCCCC3)c2=N)cc1OC	-3.1	2.0	-0.4	-4.7
CC(C)CCC(O)(c1ccccc1)C(CN1CCOCC1)c1ccccc1 (stereo not drawn)	19.3	-1.6	i	3.5
COc1ccc2cc3cc(C(=O)NCCN4CCc5ccccc5C4)sc3nc2c1	-46.6	22.2	-0.3	6.5
CCCCn1c(N)c(N(CCOC)C(=O)COC(=O)c2ccccc2NCCO)c(=O)[nH]c1=O	-181.5	124.4*	-1.9	11.8
O=C1NCCc2c1[nH]c1ccccc21	-11.6	27.2*	1.6	-4.0
CC(=O)c1cccc(-c2ccc3c(c2)C(C)(Cc2ccc(S(C)(=O)=O)cc2)C(=O)N3)c1 (stereo not drawn)	4.0	0.5	-0.9	6.2
CC(C)C(C(=O)OCC(=O)c1cccc([N+](=O)[O-])c1)N1C(=O)[C@@H]2[C@H]3CC[C@H](C3)[C@@H]2C1=O (stereo partly drawn)	8.7	2.7	-3.4	0.4
CC1CCc2c(N3CCC(O)CC3)c(F)cc3c(=O)c(C(=O)O)cn1c23 (stereo not drawn)	-1.3	6.7	-0.3	30.6
O=C1/C(=C\c2ccccn2)SC(=S)N1c1ccc(S(=O)(=O)Nc2nccs2)cc1	5.3	0.4	-1.0	3.5
CC(C)CCNC(=O)c1cc2c(=O)n3ccccc3nc2s1	-238.1	120.8*	i	25.9
O=c1[nH]cnc2ccccc12	-0.3	0.1	-0.5	8.3
O=C(O)/C=C/c1cn(-c2ccccc2)nc1-c1ccccc1	13.8	-3.0	-0.3	2.9
COc1ccc(OC)c(/C=C/C(=O)N(C)CC(=O)Nc2ccc(C)cc2)c1	-80.5	22.8	-0.3	24.7
Nc1c(C(=O)OCC2CCCO2)c2nc3ccccc3nc2n1Cc1cccs1 (stereo not drawn)	-135.7	163.1*	0.1	22.5
COC(=O)c1nc(-c2ccccc2)oc1N1CCOCC1	-14.4	146.0*	1.4	0.9
COC(=O)C1C2c3ccccc3OC1(C)N=c1s/c(=C/c3cnn(C)c3)c(=O)n12 (stereo not drawn)	11.1	2.5	i	14.2
Cc1cccc(-n2c(O)c(/C=N/NC(=O)c3ccccc3Cl)c3ccccc3c2=O)n1	-25.2	26.6	-0.2	34.6*
Cc1cnc(C(=O)OCc2ccc(Br)cc2F)cn1	9.4	0.7	-0.5	-0.8
CCOC(=O)C(C(=O)OCC)C1N=C(N)N=C2Oc3ccccc3N21 (stereo not drawn)	2.6	5.5	-1.7	49.4*
N#Cc1c(-c2ccco2)cc(-c2cccnc2)nc1N	-189.8	180.7*	i	20.3
COc1ccc(-c2c(-c3cc(OC)cc(OC)c3)n(C)c3ccc(-c4ccc5[nH]ccc5c4)cc23)cc1	-11.8	134.2*	i	21.0
SMILES	CCHFV vOTU inh	FBA Mtb inh	Vc quorum ag	GDH-TPI counter
Cc1cc(C)c(S(=O)(=O)NCc2cccnc2)c(C)c1	-18.5	1.5	i	1.4
Cc1ccc(NP(=O)(c2ccc(N(C)C)cc2NC(=O)c2cccs2)N2CCOCC2)cc1 (stereo not drawn)	10.0	-2.0	-0.3	16.2
N#Cc1nc(-c2cccs2)oc1NCc1ccc2c(c1)OCO2	-40.0	112.3*	-0.5	27.4
O=C1c2ccccc2C(c2nnnn2Cc2ccccc2)N1C1CC1 (stereo not drawn)	7.2	.	.	.
Cc1ccccc1N(CC(=O)N/N=C/c1ccc(N(C)C)cc1)C(=O)c1ccccc1	-2.6	9.7	-0.3	40.3*
O=C(c1cccs1)N1C[C@H](n2cc(C3CC3)nn2)[C@@H](O)C[C@@H]1c1ccc(Cl)cc1	1.3	-2.0	-0.4	4.7
O=S(=O)(N/N=C\C=C\c1ccccc1)c1ccc(Br)cc1	20.8	-2.5	-0.3	38.8*
